Assay [1] addresses Estrogen receptor beta (Homo sapiens) (UniProt Q92731). As to the kind of experiment: OT_ER_ERbERb_0480: Odyssey Thera (OT) 8-hour HEK293T Protein-Complementation Assay for Estrogen Receptor-beta/-beta Homodimer (AID 2283357).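 Further: active means signal gain over DMSO baseline.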 Summed up: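 Readout: increase in mean fluorescence intensity (nucleus for agonists; nucleus plus cytoplasm for antagonists) relative to DMSO, from a reporter-fragment complementation of human ER-beta LBD homodimer in HEK293T cells dosed 8 hours.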

The target in assay [2] is Peroxisome proliferator-activated receptor gamma (Homo sapiens) (UniProt P37231). Put plainly: NVS_NR_hPPARg: NovaScreen (NVS) Nuclear Receptor Binding Assay for human Peroxisome Proliferator-activated Receptor gamma (PPARg) (AID 2283370). Summed up:
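Cell-free binding to extracted PPARg protein, read by fluorescence polarization 2 h after dosing; loss of signal relative to DMSO baseline marks displacement. Primary screen in duplicate at 25 uM, actives retested in concentration series.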

The target of assay [3] is Estrogen receptor beta (Homo sapiens) (UniProt Q92731). Put plainly: OT_ER_ERbERb_1440: Odyssey Thera (OT) 24-hour HEK293T Protein-Complementation Assay for Estrogen Receptor-beta/-beta Homodimer (AID 2283380).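 Further: fluorescence gain from ER beta LBD homodimer complementation read by laser scanning cytometry; scored as signal increase over DMSO baseline for both agonists and antagonists.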 Summed up:
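HEK293T cells stably expressing human ER-beta LBD (aa 310-547) PCA homodimer pair, dosed 24 h; formaldehyde-fixed, Draq5-stained. Readout: increase in nuclear (agonist) or nuclear plus cytoplasmic (antagonist) fluorescence intensity versus DMSO, gain-of-signal fitting.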

In assay [4] the target is Nuclear receptor subfamily 1 group I member 2 (Homo sapiens) (UniProt O75469). As to the kind of experiment: NVS_NR_hPXR: NovaScreen (NVS) Nuclear Receptor Binding Assay for human Pregnane X Receptor (PXR) (AID 2283365).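 Further: a drop in FRET signal versus DMSO baseline means the compound binds.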 The method, boiled down:
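Cell-free binding assay with extracted human PXR protein, read by TR-FRET 2 h after dosing; loss of signal relative to DMSO baseline indicates binding. Primary screen at 25 uM in duplicate, actives retested in concentration series.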

For assay [5], the target named is human Peroxisome Proliferator-activated Receptor alpha (PPARa), PPARA (gene 5465) (UniProt Q07869). Put plainly: NVS_NR_hPPARa: NovaScreen (NVS) Nuclear Receptor Binding Assay for human Peroxisome Proliferator-activated Receptor alpha (PPARa) (AID 2283359).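 Further: activity means loss of TR-FRET signal versus DMSO baseline.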 Summed up:
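Cell-free binding assay with extracted human protein, read by TR-FRET 1 h after chemical dosing. Loss of signal relative to DMSO baseline indicates binding. Primary screen used duplicate single concentration (25 uM); actives followed up in concentration series.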

In assay [6] the target is Retinoic acid receptor alpha (Homo sapiens) (UniProt P10276). Put plainly: NVS_NR_hRAR_Antagonist: NovaScreen (NVS) Nuclear Receptor Binding Assay for human Retinoic Acid Alpha Receptor Antagonism (RAR) (AID 2283358). The method, boiled down:
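Cell-free TR-FRET binding assay on extracted receptor protein, run in antagonist mode; signal read 2 hours after chemical dosing. Loss of signal was fitted relative to DMSO baseline. Screened at 25 uM in duplicate, actives followed up in concentration series.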

In assay [7] the target is Glucocorticoid receptor (Homo sapiens) (UniProt P04150). Put plainly: NVS_NR_hGR: NovaScreen (NVS) Nuclear Receptor Binding Assay for human Glucocorticoid Receptor (GR) (AID 2283363).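 On AC50: activity is loss of specific radioligand binding signal relative to DMSO.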 The method, boiled down:
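Cell-free radioligand binding with extracted receptor protein, read by filter-based scintillation counting 16 hours after dosing. Loss of specific signal versus DMSO baseline was scored. Primary screen ran in duplicate at 25 uM; actives were followed up in concentration series.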

The target in another assay is PGR (gene 5241) (UniProt P06401). As to the kind of experiment: NVS_NR_hPR: NovaScreen (NVS) Nuclear Receptor Binding Assay for human Progestron Receptor (PR) (AID 2283360).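 Further: active means loss of bound radioligand signal versus DMSO baseline.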 Summed up: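 Radioligand competition binding on receptor extracted from T47D cells, read by scintillation counting 18 h after dosing. Loss of signal versus DMSO; primary screen in duplicate at 25 uM, actives followed in concentration series.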
Chain of PGR (gene 5241) (P06401 whole entry, looked up): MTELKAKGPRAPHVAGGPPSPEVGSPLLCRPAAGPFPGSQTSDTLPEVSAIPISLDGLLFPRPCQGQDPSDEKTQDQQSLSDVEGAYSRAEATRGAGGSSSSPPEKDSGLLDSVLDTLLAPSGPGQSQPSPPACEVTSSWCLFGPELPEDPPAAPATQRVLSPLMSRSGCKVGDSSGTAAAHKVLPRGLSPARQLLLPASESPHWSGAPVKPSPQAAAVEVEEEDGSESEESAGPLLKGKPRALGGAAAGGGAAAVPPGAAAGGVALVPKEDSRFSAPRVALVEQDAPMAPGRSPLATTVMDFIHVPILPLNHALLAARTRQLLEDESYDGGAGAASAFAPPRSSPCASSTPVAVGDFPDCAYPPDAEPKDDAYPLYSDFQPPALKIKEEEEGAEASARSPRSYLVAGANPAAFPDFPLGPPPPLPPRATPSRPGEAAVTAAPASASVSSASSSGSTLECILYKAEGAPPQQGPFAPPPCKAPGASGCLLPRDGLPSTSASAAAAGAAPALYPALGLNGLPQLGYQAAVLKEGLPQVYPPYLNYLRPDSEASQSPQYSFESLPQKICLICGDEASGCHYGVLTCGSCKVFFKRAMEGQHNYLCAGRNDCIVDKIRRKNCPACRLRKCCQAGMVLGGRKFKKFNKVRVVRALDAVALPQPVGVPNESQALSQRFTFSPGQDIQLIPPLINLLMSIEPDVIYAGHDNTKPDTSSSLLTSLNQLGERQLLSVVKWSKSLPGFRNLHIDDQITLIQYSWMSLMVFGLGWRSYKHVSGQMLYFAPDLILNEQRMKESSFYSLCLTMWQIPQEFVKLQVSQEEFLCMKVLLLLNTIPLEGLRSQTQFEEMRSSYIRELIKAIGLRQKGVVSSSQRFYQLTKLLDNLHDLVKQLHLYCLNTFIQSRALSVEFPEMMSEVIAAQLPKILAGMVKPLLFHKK

Results filed as inconclusive are left out. Activity calls are given as the source filed them. How the source made its calls: active means hit-call score of the fitted dose curve at least 0.9, where 1 is the maximum; inconclusive means response in the unintended direction; inactive means score below 0.9.

Chain of Glucocorticoid receptor (Homo sapiens) (P04150 whole entry, looked up): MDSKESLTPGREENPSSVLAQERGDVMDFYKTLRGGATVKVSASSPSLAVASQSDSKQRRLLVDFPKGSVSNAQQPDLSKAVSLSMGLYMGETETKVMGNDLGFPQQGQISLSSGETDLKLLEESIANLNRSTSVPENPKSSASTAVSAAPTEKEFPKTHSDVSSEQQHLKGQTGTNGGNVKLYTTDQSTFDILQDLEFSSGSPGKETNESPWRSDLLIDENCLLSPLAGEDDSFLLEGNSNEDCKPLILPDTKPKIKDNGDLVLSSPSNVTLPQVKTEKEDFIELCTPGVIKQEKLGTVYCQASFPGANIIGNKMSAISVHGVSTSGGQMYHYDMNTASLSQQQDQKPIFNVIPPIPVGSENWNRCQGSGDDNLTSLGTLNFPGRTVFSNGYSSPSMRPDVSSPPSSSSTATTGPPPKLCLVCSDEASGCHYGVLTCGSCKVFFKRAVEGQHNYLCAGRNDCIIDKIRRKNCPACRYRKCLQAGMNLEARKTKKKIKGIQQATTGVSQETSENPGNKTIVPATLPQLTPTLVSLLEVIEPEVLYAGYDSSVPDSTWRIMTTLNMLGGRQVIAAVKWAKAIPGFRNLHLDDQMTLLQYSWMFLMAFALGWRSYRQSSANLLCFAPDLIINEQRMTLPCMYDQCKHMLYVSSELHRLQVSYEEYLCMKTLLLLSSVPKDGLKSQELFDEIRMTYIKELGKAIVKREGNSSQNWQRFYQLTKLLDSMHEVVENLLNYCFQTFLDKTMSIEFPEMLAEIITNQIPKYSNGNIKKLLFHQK
Chain of Estrogen receptor beta (Homo sapiens) (Q92731 whole entry, looked up, the tested form may be a part): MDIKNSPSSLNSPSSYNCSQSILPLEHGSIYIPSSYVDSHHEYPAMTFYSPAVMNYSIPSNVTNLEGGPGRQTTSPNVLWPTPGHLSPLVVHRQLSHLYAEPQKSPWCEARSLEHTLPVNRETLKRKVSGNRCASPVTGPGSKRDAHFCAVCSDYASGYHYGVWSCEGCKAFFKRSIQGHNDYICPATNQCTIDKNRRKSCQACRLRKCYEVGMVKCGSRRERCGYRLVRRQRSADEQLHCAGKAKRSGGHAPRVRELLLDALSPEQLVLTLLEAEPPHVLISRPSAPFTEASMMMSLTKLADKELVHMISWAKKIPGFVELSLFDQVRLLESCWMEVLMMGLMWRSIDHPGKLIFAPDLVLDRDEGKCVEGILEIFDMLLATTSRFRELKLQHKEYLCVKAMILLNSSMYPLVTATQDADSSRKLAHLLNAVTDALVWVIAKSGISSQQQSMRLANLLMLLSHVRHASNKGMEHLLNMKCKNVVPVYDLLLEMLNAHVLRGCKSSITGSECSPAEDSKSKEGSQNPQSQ
Chain of Peroxisome proliferator-activated receptor gamma (Homo sapiens) (P37231 whole entry, looked up): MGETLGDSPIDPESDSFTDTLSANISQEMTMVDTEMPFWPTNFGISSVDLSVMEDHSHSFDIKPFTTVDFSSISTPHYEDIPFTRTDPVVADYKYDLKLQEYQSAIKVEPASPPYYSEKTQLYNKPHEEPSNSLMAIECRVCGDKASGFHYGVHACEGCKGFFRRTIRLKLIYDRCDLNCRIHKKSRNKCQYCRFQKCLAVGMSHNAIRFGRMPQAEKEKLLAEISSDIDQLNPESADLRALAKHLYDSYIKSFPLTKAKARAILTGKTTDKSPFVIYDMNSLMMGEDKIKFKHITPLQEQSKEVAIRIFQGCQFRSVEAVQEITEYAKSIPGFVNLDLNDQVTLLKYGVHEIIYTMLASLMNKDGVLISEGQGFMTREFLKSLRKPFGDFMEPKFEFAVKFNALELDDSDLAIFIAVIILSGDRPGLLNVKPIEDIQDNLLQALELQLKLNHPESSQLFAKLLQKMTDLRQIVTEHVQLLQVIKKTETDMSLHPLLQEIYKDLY
Chain of Nuclear receptor subfamily 1 group I member 2 (Homo sapiens) (O75469 whole entry, looked up): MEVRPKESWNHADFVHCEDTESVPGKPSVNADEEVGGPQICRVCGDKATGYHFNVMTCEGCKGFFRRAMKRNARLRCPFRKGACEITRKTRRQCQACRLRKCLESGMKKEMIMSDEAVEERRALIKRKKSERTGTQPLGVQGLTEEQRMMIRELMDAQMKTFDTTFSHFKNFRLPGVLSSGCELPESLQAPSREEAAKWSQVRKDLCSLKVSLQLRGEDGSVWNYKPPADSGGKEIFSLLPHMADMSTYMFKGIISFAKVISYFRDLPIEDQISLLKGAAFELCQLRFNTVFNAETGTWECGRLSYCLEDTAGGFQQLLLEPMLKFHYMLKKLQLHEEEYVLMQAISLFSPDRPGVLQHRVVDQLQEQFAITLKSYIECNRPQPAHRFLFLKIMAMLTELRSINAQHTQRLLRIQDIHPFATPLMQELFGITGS
Chain of human Peroxisome Proliferator-activated Receptor alpha (PPARa), PPARA (gene 5465) (Q07869 whole entry, looked up): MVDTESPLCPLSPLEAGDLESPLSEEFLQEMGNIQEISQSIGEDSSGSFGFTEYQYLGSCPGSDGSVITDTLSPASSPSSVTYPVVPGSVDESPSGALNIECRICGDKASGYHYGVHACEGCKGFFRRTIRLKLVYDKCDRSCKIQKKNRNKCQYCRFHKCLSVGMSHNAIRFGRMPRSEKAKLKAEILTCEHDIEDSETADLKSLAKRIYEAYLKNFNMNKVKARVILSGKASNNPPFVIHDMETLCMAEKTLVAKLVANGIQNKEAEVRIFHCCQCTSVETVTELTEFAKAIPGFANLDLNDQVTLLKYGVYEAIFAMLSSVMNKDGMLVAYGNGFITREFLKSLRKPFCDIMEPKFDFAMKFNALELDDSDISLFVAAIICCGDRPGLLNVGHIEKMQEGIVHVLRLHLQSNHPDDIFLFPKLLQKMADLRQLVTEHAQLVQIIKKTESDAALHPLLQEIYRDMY
Chain of Retinoic acid receptor alpha (Homo sapiens) (P10276 whole entry, looked up): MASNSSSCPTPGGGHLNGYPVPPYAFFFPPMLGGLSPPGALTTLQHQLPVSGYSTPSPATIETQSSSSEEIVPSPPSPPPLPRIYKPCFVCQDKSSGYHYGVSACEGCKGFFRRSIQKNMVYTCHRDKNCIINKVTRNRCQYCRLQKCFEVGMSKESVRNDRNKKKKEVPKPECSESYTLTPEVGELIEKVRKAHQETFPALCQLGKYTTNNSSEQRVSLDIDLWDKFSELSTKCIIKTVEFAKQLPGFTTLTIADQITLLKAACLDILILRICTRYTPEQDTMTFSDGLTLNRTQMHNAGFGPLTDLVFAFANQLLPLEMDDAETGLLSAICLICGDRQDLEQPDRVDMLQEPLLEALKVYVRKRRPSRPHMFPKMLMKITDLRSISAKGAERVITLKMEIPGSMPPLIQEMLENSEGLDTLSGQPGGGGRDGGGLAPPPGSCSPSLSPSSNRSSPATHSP

In the case of `C=CC(C)(O)CCC=C(C)C` (configuration not stated), the compound was classed as inactive in assay [1] and in assay [2].

In general, AC50 refers to the concentration giving half of the maximal activity seen. In the case of `CCCC(=O)OC(C)(C)Cc1ccccc1`, the compound was called inactive in assay [1] and in assay [3]. Moreover, in assay [2], the AC50 is 13.4 µM (active).

In the case of `CC(C)c1ccccc1O`, the compound was called inactive in assay [1] and in assay [4].

As for `ON=C1CCCCC1`, the call in assay [1] and in assay [3] was inactive.

Consider `C=CC(=O)OCCCC`, for which the outcome in assay [1] and in assay [3] was inactive.

As to `O=Cc1ccccc1S(=O)(=O)O`, the result in assay [1] and in assay [3] was inactive.

As to `O=P(O)(O)O`, the outcome in assay [1], in assay [5], in assay [4] and in assay [3] was inactive.

`CCCCCCCCN1CCCC1=O`: the outcome in assay [1], in assay [4] and in assay [3] was inactive.

For `O=C1NC2NC(=O)NC2N1` (configuration not stated), in assay [1], the AC50 is 22.1 µM (active). The outcome in assay [4] was inactive.

Regarding `CCOc1ccc(N=Nc2ccc(C=Cc3ccc(N=Nc4ccc(OCC)cc4)cc3S(=O)(=O)O)c(S(=O)(=O)O)c2)cc1`, the half-maximal activity concentration (AC50) in assay [6] is 12.9 µM (active); in assay [5] it was 9.11 µM (active); in assay [7], 3.4 µM (active); in assay [4], 0.695 µM (active). For the same compound, the compound was called inactive in assay [2].

On to `C=C1CC[C@H](O)C/C1=C/C=C1\CCC[C@]2(C)[C@@H]([C@H](C)/C=C/[C@H](C)C(C)C)CC[C@@H]12`, for which the compound was classed as inactive in assay [1], in assay [2] and in assay [3]. For the same compound, the AC50 in assay [7] is 25 µM (active); in assay [4] it was 12 µM (active).

With `CN(C)c1cccc(O)c1`, the compound was called inactive in assay [1] and in assay [2].

For `C=C[Si]1(C)O[Si](C)(C=C)O[Si](C)(C=C)O[Si](C)(C=C)O1` (configuration not stated), the AC50 in assay [1] is 23.8 µM (active). Besides, the outcome in assay [2] was inactive.

As to `CCC(=O)O[C@@H]1C[C@H]2CC[C@]1(C)C2(C)C`, the outcome in assay [1], in assay [7], in assay [2] and in assay [3] was inactive.

On to `CCCCCCC(C)(C)S`, for which the compound was called inactive in assay [1] and in assay [2].

Take `CS(=O)(=O)c1ccc(C2=C(c3ccccc3)C(=O)OC2)cc1`: the result with PGR (gene 5241) was inactive.

As for `CSCCC=O`, the outcome in assay [1], in assay [4], in assay [2] and in assay [3] was inactive.

Values taken from PubChem BioAssay (EPA / NIEHS).
